From PubChem BioAssay AID504332 (National Center for Advancing Translational Sciences (NCATS), 2011)
Values joined by “and” are separate entries in the source; they are usually repeats but may differ in a detail not shown here. Identical values can stand only once. Screen size: about 350,000 compounds; about 31,000 (8.9%) were called active. Entries that show only a call come without a potency. Inconclusive results (about 15%) are left out. Calls come from the whole dose curve; as a rule, active = well fitted inhibition curve with a large enough effect; inconclusive = small, poorly fitted or top-dose-only effect; inactive = no such curve, though single readings can be large or run the other way. This excerpt belongs to a sample that is enriched for actives. Some structures have more than one record in an assay (separate samples or runs), and their calls can disagree.

These molecules were tested against Histone-lysine N-methyltransferase EHMT2 (Homo sapiens) (UniProt Q96KQ7) (assay: qHTS Assay for Inhibitors of Histone Lysine Methyltransferase G9a). Details: G9a H3K9 monomethylation, AlphaScreen, 2 h; series mostly up to 102 µM.
Sequence of Histone-lysine N-methyltransferase EHMT2 (Homo sapiens) (Q96KQ7 913-1193 limits assumed): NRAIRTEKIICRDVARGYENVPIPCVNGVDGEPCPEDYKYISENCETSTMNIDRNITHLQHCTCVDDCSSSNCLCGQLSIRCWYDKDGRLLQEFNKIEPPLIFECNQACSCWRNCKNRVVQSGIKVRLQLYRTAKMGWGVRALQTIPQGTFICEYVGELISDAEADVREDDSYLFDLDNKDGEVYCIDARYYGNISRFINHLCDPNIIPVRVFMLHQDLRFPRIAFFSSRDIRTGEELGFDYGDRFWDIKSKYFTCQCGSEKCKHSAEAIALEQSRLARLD
Procedure, shortened: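 Readings reflect AlphaScreen signal from monomethyl-H3K9 antibody detection. HMT at 20 nM; substrate b-H3K9 500 nM; cofactor SAM 20 uM; 2 h RT reaction; compounds tested as titrations in qHTS with 15 min preincubation.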
Note: nearly all actives have a fitted effect of over 75% in size.
Potency is the fitted concentration of half-maximal effect.

Structure (SMILES)	activity, negative = inhibition	Potency
CCCCCn1c(=O)c(C(=O)Nc2c(C)n(C)n(-c3ccccc3)c2=O)c(O)c2ccccc21	inactive	
CC(=O)c1c(O)c(C)c(O)c(Cc2c(O)c3c(c(C(=O)/C=C/c4ccccc4)c2O)OC(C)(C)C=C3)c1O		14.1 µM (active) and 2.12 µM (active)
COP(=O)(OC)C(NC(=O)c1ccc(C)cc1)C(Cl)(Cl)Cl (stereo not drawn)	inactive	
Fc1ccc(C2N3CCCN23)cc1 (stereo not drawn)	inactive	
CCOC(=O)c1c(N)n(Cc2ccccc2)c2nc3ccccc3nc12	inactive	
O=S(=O)(Nc1ccc2[nH]ncc2c1)c1ccccc1Cl		22.4 µM (active)
CC(C)c1ccc(-n2c(O)c(/C=N/N3CCOCC3)c(=O)[nH]c2=S)cc1		50.1 µM (active)
CCCCCCCCCCCCCC(=O)O[C@@H]1[C@@H](C)[C@@]2(O)[C@@H](C=C(CO)C[C@]3(O)C(=O)C(C)=C[C@@H]23)[C@@H]2C(C)(C)[C@]12OC(C)=O	8.77% [at 59 µM] (inactive)	
CC1CCCCN1Cc1cccnc1 (stereo not drawn)		6.31 µM (active)
O=C(CN1CCCC1=O)NCCc1ccccc1	27.1% [at 12.7 µM] (inactive)	
N=c1ccccn1Cc1ccccc1	inactive	
CCOP(=O)(OCC)C(NC(=O)c1ccc(OC)cc1)C(Cl)(Cl)Cl (stereo not drawn)	inactive	
O=C(c1cc(-c2ccncc2)nc2ccccc12)N1CCC2(CC1)OCCO2	-0.255% [at 59 µM] (inactive)	
c1ccc2sc(N3CCNCC3)nc2c1	inactive	
c1ccc2sc(SNC3CCCCC3)nc2c1		1.78 µM (active)
COc1ccc(CNCCc2ccc3c(c2)OCO3)c(OC)c1OC		8.91 µM (active)
CC(C)Nc1nc(Cl)nc(NC(C)C)n1	inactive	
CN1CCC(N(C)Cc2cccnc2)CC1		3.16 µM (active)
CCC(C)C(=O)O[C@@H]1C[C@@]2(C)C(c3ccoc3)OC(=O)CC23OC2(C)O[C@@]14[C@@]1(C)C(CC(=O)OC)C5(C)CC1(O)C(O)(C5OC(=O)C1(C)OC1C)C(OC(C)=O)[C@@]34O2 (stereo partly drawn)	-36.9% [at 2.33 µM] (inactive)	
CC(=NCC1CCCO1)c1c(O)n(-c2ccccc2)c(=O)[nH]c1=O (stereo not drawn)	inactive	
O=c1[nH]c(=O)n(CCc2ccccc2)c(O)c1/C=N/N1CCOCC1	inactive	
Fc1cccc(F)c1CN1CCN(Cc2c(F)cccc2F)CC1	inactive	
CC(c1ccccc1)(c1ccccc1)c1ccncc1	inactive	
CC(C)c1ccc(O)c(CN2CCN(c3ccccc3)CC2)c1	inactive	

Structure (SMILES)	activity, negative = inhibition	Potency
CC(C(=O)Nc1ccc(Cl)cc1Cl)N1CC=C(c2ccccc2)CC1 (stereo not drawn)	inactive	
c1cncc(CNC2=NCCC2)c1	inactive	
CCOC(=O)C1SC2(C(F)(F)C(F)F)CC1(O)c1c(c(OC)c3occc3c1OC)O2 (stereo not drawn)	inactive	
O=C(N/N=C/c1c(O)n(C2CC2)c(=S)[nH]c1=O)c1ccccc1	inactive	
O=c1[nH]c(=O)n(-c2ccc(F)cc2)c(O)c1C=NCCN1CCCCC1	inactive	
Cn1c(O)c(C=Nc2ccc3c(c2)CCC3)c(=O)n(C)c1=O	inactive	
Cc1cc2ccccn2c1C(C[N+](=O)[O-])c1c(F)cccc1Cl (stereo not drawn)		44.7 µM (active)
Cc1ccc(P(=S)(c2ccc(C)o2)N2CCOCC2)o1	-35.9% [at 12.7 µM] (inactive)	
CC[N+]1(C)CCCC(OC(=O)C(O)(c2ccccc2)c2ccccc2)C1 (stereo not drawn)	inactive	
O=C1N=c2ccccc2=C/C1=C\c1c(O)[nH]c(=S)[nH]c1=O		25.1 µM (active)
CCOc1ccc(CN(CCCl)CCCl)cc1C(=O)OC	16.9% [at 0.501 µM] (inactive)	
CNP1(NC)=Nc2nn(-c3ccccc3)c(N)c2C(c2ccccc2)=N1	inactive	
O=C(CSC1c2ccccc2-c2ccccc21)N/N=C/c1ccccc1	inactive	
CCOP(=O)(OCC)C(O)c1ccc(OC)cc1OC (stereo not drawn)	7.49% [at 59 µM] (inactive)	
C=CCN1CCC2(C)c3cc(O)ccc3CC1[C@@H]2C (stereo partly drawn)	inactive	
c1cc2c(cc1CCNC1CCCCCC1)OCO2		8.91 µM (active)
O=C(c1cc2nc(-c3ccccc3)cc(-c3ccccc3)n2n1)N1CCC2(CC1)OCCO2	17.4% [at 12.7 µM] (inactive)	
O=C(COc1ccc2ccccc2c1)N1CCN(Cc2ccncc2)CC1		6.31 µM (active)
COC(=O)C(O)(c1ccc(NC(=O)c2ccco2)c(OC)c1)C(F)(F)F (stereo not drawn)	inactive	
CC1=C2C(=O)C3C(CC=C4CC(OC5OC(O)C(O)C(O)C5CO)CCC43C)C2CCC12OC1CC(C)CNC1C2C (stereo not drawn)	inactive	
C/C=C/CC1(CC)C(=O)NC(=S)NC1=O	inactive	
O=C1NC(=O)N(CCc2ccc(F)cc2)C(=O)/C1=C/C=C/c1ccccc1		70.8 µM (active)
CCC(C)n1c(O)c(/C=N/Nc2nc3c(c(=O)n(C)c(=O)n3C)n2C)c(=O)[nH]c1=S (stereo not drawn)		25.1 µM (active)
O=c1c2ccccc2nc(/C=C/c2ccc(F)cc2)n1-c1ccccc1O	inactive	

Structure (SMILES)	activity, negative = inhibition	Potency
OCC#CC[N+]1(CC#Cc2ccccc2)CCCC1	inactive	
Cc1ccccc1NC(=O)COC(=O)c1cc(C)n(C2CC2)c1C	inactive	
Cc1ccc(-c2nc3ccccc3c(=O)n2-c2ccc(Br)cn2)cc1	inactive	
Cc1ccc(N2C(=O)NC(=O)C(CCc3ccncc3)(Cc3cccc(Cl)c3Cl)C2=O)cc1 (stereo not drawn)	inactive	
CCCC[N+]1(C)C2CC(OC(=O)C(CO)c3ccccc3)CC1C1OC12 (stereo not drawn)	inactive	
C[C@@]1([C@@H](NP(=O)(c2ccccc2)c2ccccc2)c2ccccc2)C[C@H]1CCO	inactive	
CCOC(=O)C1=C(C)OC(N)=C(C(=O)OC)C12C(=O)Nc1ccc(Br)cc12 (stereo not drawn)	8.25% [at 2.33 µM] (inactive)	
CCCn1c(C(=O)c2ccccc2OC)nc2ccccc21	inactive	
CC(C)C(N)C(=O)OCCOCn1cnc2c(=O)[nH]c(N)nc21 (stereo not drawn)	-19.5% [at 2.33 µM] (inactive)	
Cc1cccc(-n2c(O)c(C=NC34CN5CN(CN(C5)C3)C4)c(=O)[nH]c2=O)c1		50.1 µM (active)
Nc1ccc(C(=O)N/N=C2/CN3CCC2CC3)cc1	inactive	
CC1=CC(=Cc2sc3ccccc3[n+]2C)C=C(C)O1		50.1 µM (active)
CCOC(=O)C1(Cc2ccc(Cl)cc2)CCN(C(C)CCn2cccn2)CC1 (stereo not drawn)	inactive	
COc1ccc(C2CC(c3cccs3)=NN2c2nc(C)c(C(C)=O)s2)cc1OC (stereo not drawn)	inactive	
CSC1=NP(=S)(SC)N(C)c2nc3n(c21)CCC3 (stereo not drawn)	inactive	
Cc1cc(C(=O)OCC(=O)Nc2c(F)cccc2F)c(C)n1C1CC1	inactive	
CCCCC/C=C\C/C=C\C/C=C\C/C=C\CCCCCC(=O)NCCO		inactive and 12.6 µM (active)
COc1ccc(-n2c(O)c(C(C)=Nc3ccc4c(c3)CCC4)c(=O)[nH]c2=O)cc1	inactive	
CN1CCN(/N=C/c2c[nH]c3ccccc23)CC1	inactive	
COC(=O)C1=C(c2cccc(OCc3ccccc3)c2)C[C@@H]2CC[C@H]1N2C(=O)NNCc1ccccc1	2.91% [at 2.33 µM] (inactive)	
NCCc1ccc(S(=O)(=O)F)cc1	inactive	
Cc1ccsc1C(=O)C1CCCN(Cc2ccc(O)cc2)C1 (stereo not drawn)	inactive	
CC(Cc1ccccc1)NCCC(c1ccccc1)c1ccccc1 (stereo not drawn)	inactive	
O=c1c2ccccc2nc(-c2ccc(Cl)cc2Cl)n1-c1ccncc1	inactive	

Structure (SMILES)	activity, negative = inhibition	Potency
COC(=O)C1=C(c2ccc(-c3ccccc3)c(F)c2)C[C@@H]2CC[C@H]1N2C(=O)NCc1ccc(F)cc1	12.5% [at 0.501 µM] (inactive)	
COc1cc(C(c2c(O)c3ccccc3oc2=O)c2c(C)n(C)n(-c3ccccc3)c2=O)ccc1O (stereo not drawn)		44.7 µM (active)
CNC(=O)Nc1ccc(C(O)(C(=O)OC)C(F)(F)F)cc1 (stereo not drawn)	inactive	
CN(C)CC1CCCCC1=O (stereo not drawn)	inactive	
C/C(CCc1c[nH]c2ccccc12)=N\O	13.7% [at 12.7 µM] (inactive)	
COc1ccc(C(=O)CC2C(=O)N(C)C(=O)N(C)C2=O)cc1		2.24 µM (active)
C=CCN(CC=C)C(=O)Nc1ccc(OCC)cc1	inactive	
CC(C)(C)[C@]1(O)C[C@@H]2OC(=O)C[C@@]23C(=O)O[C@@H]2OC(=O)[C@H](O)[C@]213	inactive	
Nc1ccc([N+](=O)[O-])cc1	6.3% [at 0.501 µM] (inactive)	
NCC(O)c1ccc(O)cc1 (stereo not drawn)	-5.15% [at 2.33 µM] (inactive) and 25.4% [at 12.7 µM] (inactive)	
CCOP(=O)(OCC)C(NC(=O)NC)C(N)=O (stereo not drawn)	inactive	
COc1ccc(C2NCc3ccc4c(c3-n3cccc32)OCO4)cc1OC (stereo not drawn)	0.908% [at 12.7 µM] (inactive)	
Cc1nc2nc(C)c(CCC(=O)N3CCC4(CC3)OCCO4)c(C)n2n1	inactive	
CCOc1cccc(=NC2CCCCC2)c2c(C)[nH]c(C)c12	40.3% [at 12.7 µM] (inactive)	
O=C(NC(=S)N1C[C@H]2C[C@H](C1)c1cccc(=O)n1C2)c1ccc(F)cc1		35.5 µM (active)
CCCCC/C=C\C/C=C\C/C=C\C=C\[C@H](CCCC(=O)O)OO	inactive	
O=C1C2(Cl)C3(Cl)C4(Cl)C(Cl)(Cl)C5(Cl)C3(Cl)C1(Cl)C5(Cl)C24Cl (stereo not drawn)	-1.92% [at 0.501 µM] (inactive)	
c1csc(CN2CCCC3(CCNCC3)C2)n1	7.82% [at 12.7 µM] (inactive)	
CC(C)c1c(CN(C)C(C)Cc2ccccc2)n(C)n(-c2ccccc2)c1=O (stereo not drawn)	6.73% [at 59 µM] (inactive)	
C[C@H]1CC[C@@]2(NC1)O[C@@H]1C[C@H]3[C@@H]4CC=C5C[C@@H](O)CC[C@]5(C)[C@@H]4CC[C@]3(C)[C@@H]1[C@@H]2C	18.8% [at 21.5 µM] (inactive)	
Cc1ccc(N(C)C(=O)Oc2cccc3ccc(C)nc23)cc1	inactive	
